# Assay results taken from PubChem BioAssay (Tox21).
# A number with no mark means an inactive call. Inconclusive results are not listed. Active and inactive are the calls of the source. Unless noted, the call rests on the fitted dose curve; in most records, active means well fitted curve in the direction sought with a large enough effect in the repeat runs; inconclusive means weak or mixed curves; inactive means flat fitted curve, though single readings scatter.
# Test system: not listed separately
# Experiment: qHTS assay to test for compound auto fluorescence at 460 nm (blue) in HepG2 cells (AID 720687)
# Settings: autofluorescence 405/460 nm, 1 h; series mostly up to 91.3 µM; fluorescence, % of fluorescent control: at the top concentration
# In short: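 Blue-channel autofluorescence (Ex/Em 405/460 nm, triamterene-equivalent) was measured after 1 hr compound exposure at 37 C, 5% CO2. Cells were HepG2, plated overnight at 37 C in MEM plus 10% FBS.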
# On the % scale 0 is the no-effect control and ±100 the full control effect.
SMILES,"fluorescence, % of fluorescent control",outcome
CC(C)N(CCC(C(N)=O)(c1ccccc1)c1ccccn1)C(C)C (stereo unspecified),0.0801% [at 46 µM],–
C(=NC1CCCCC1)=NC1CCCCC1,–,inactive
CC1(C)CCC(Cc2ccc(Cl)cc2)C1(O)Cn1cncn1 (stereo unspecified),0.0303%,–
ClCc1ccccc1,-0.081%,–
O=C(O)c1ccccc1C(=O)Nc1cccc2ccccc12,0.382%,–
Clc1cccc2ccccc12,0.128%,–
CCCCN=C=O,-0.0184%,–
CN1C(=O)C(O)N=C(c2ccccc2)c2cc(Cl)ccc21 (stereo unspecified),–,inactive
Cn1cc[n+](C)c1 (tested in a mixture with another compound),-0.0469%,–
C=COC(C)=O,-0.123% [at 95.7 µM],–
COC(C)(C)CCC[C@H](C)C/C=C/C(C)=C/C(=O)OC(C)C,0.158%,–

# Target: Glucocorticoid receptor (Homo sapiens) (UniProt P04150)
# Sequence (P04150 whole entry, looked up): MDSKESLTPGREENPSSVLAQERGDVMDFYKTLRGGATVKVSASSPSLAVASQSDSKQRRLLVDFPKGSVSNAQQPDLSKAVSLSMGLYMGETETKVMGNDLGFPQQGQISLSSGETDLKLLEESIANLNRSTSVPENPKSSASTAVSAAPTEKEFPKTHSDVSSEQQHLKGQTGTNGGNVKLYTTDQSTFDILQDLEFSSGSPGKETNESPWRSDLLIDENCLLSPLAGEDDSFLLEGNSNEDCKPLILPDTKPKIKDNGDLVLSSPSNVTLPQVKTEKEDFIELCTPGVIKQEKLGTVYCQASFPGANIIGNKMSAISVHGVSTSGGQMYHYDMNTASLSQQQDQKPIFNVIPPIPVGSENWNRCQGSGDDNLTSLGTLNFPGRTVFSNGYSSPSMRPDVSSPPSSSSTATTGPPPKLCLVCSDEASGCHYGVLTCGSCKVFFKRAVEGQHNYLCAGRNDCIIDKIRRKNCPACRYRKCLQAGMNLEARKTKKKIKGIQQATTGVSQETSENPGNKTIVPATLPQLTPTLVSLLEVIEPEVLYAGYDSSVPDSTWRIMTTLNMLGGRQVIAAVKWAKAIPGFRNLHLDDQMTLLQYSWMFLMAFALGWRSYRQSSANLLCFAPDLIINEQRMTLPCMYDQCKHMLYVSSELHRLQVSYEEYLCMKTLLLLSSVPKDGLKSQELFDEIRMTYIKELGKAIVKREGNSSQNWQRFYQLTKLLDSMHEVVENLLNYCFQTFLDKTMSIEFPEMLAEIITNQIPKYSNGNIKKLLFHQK
# Experiment: qHTS assay to identify small molecule agonists of the glucocorticoid receptor (GR) signaling pathway (AID 720691; active means well fitted activation curve with a large enough effect in the signal ratio in the repeat runs, not every such curve was filed as active; the % refers to the signal ratio)
# Settings: GR-bla HeLa, beta-lactamase reporter ratio, 18 h; series mostly up to 62.4 µM; activation: at the top concentration
# In short: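 Compounds in DMSO, alongside positive controls, were added to GR-bla HeLa reporter cells and incubated 18 h at 37 C; GRE-driven beta-lactamase was detected by fluorescence after 2 h with FRET substrate at room temperature.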
row,SMILES,activation
1,O=C(CCl)c1ccc(Cl)cc1Cl,-17%
2,N#Cc1cc(I)c(O)c(I)c1,-5.92%
3,Nc1ccc(N=Nc2ccc(-c3ccc(N=Nc4c(S(=O)(=O)O)cc5cc(S(=O)(=O)O)c(N=Nc6ccccc6)c(O)c5c4N)cc3)cc2)c(N)c1,3.12%
4,O=C1NCN(c2ccccc2)C12CCN(CCCOc1ccc(F)cc1)CC2,-4.39%
5,O=NN1CCNCC1,-1.04% [at 79.2 µM]
